# From PubChem BioAssay AID686979 (National Center for Advancing Translational Sciences (NCATS), 2013)
# Out of some 420,000 compounds screened, about 50,000 (12%) were called active. Roughly 26% stayed inconclusive and do not appear here. This is one part of a sample in which actives are shown more often than they occur. The call rests on the fitted dose curve; in most records, active means well fitted inhibition curve with a large enough effect; inconclusive means small, poorly fitted or top-dose-only effect; inactive means flat fitted curve, though single readings scatter.
# Assay: qHTS for Inhibitors of human tyrosyl-DNA phosphodiesterase 1 (TDP1): qHTS in cells in presence of CPT; further: nearly all actives have a fitted effect of over 55% in size
# Conditions: chicken DT40 Tdp1-/-;hTDP1 cells + 20 nM CPT, ATP luminescence, 48 h; series mostly up to 46.2 µM; activity change, negative = growth inhibition: at the top concentration
# Outline: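 Chicken DT40 Tdp1-/- cells stably complemented with human TDP1 were seeded at 400 cells/well in medium containing 20 nM camptothecin, exposed to pin-transferred compounds, and grown at 37 °C for at least 48 hr. Viability was read as ATP luminescence.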
# On the % scale 0 is the no-effect control and ±100 the full control effect; potency means the concentration at half of the fitted maximal effect.
Structure (SMILES),"activity change, negative = growth inhibition",Potency
COC(=O)Cc1csc(/N=C/c2c(O)n(-c3cccc(C(F)(F)F)c3)c(=O)c3ccccc23)n1,–,6.51 µM (active)
COC(=O)COc1cccc2c(=O)n(CC(=O)NCCc3ccc(OC)c(OC)c3)ccc12,1.3% (inactive),–
CCCNC(=O)CCC(=O)N1Cc2ccccc2Oc2ncccc21,-11.4% (inactive),–
O=C(CN(C(=O)CNC(=O)c1cccs1)c1cccc(F)c1)NC1CCCCC1,3.13% (inactive),–
Cc1oc(-c2ccccc2Cl)[n+]([O-])c1C,–,14.6 µM (active)
CC(=O)N1CCN(CC(=O)Nc2ccc(C)c(F)c2)CC1,-19.2% (inactive),–
COc1ccc(S(=O)(=O)N2CCCCCC2)cc1NC(=O)Cc1ccc(OC)c(OC)c1,6.32% (inactive),–
CCOC(=O)c1cc2c(=O)n3ccccc3nc2n(CC2CCCO2)c1=NC(=O)c1ccccc1F (stereo not drawn),-14.2% (inactive),–
CC(C)(C)c1ccc(C(=O)NCCC(=O)NCc2ccco2)cc1,-27.3% (inactive),–
Cc1ccc(CC(=O)N(C)CC(=O)N(CC(C)C)c2c(N)n(CC(C)C)c(=O)[nH]c2=O)cc1C,2.72% (inactive),–
CN(C)CCN1CCN(c2cc(-c3cccc(Cl)c3)nc3ccnn23)CC1,-95.5% (inactive),–
CCOc1ccccc1C1CC(c2cccc(NS(C)(=O)=O)c2)=NN1C(=O)c1ccccc1 (stereo not drawn),-6.18% (inactive),–
COc1ccc(OC)c(S(=O)(=O)n2c([N+](=O)[O-])cnc2C)c1,9.62% (inactive),–
COc1ccc(C(=O)N/N=C2\CCS(=O)(=O)c3ccc(F)cc32)cc1OC,–,18.4 µM (active)
COC(=O)c1scc(S(=O)(=O)C(C)(C)C)c1-n1cccc1,-11.3% (inactive),–
COCC(=O)N1CCc2ccc(NC(=O)c3ccccc3Cl)cc2C1,5.3% (inactive),–
CCOC(=O)c1ccc(COC(=O)CCc2nc(-c3ccccc3)c(-c3ccccc3)o2)cc1,-16% (inactive),–
CN1/C(=C\C(=O)c2cccnc2Cl)C(C)(C)c2ccccc21,–,20.6 µM (active)
O=c1[nH]nc(SCCS(=O)(=O)c2ccc(F)cc2)n1-c1ccccc1C(F)(F)F,–,23.1 µM (active)
O=C(O)c1cnn2c(C(F)(F)F)cc(-c3ccccc3)nc12,-7.77% (inactive),–
C/C(=C/C(=O)N1CCN(C)CC1)C(=O)O,-0.12% (inactive),–
Cc1cccc(OCCSc2nc3ccc(NC(=O)COc4ccccc4C)cc3s2)c1,-21.3% (inactive),–
O=C(O)Cn1c(Cc2ccccc2)nc2ccccc21,32.8% (inactive),–
Cc1cc(C)c(NC(=O)CSc2nc3nccnc3c(=O)n2CCc2c[nH]c3ccccc23)c(C)c1,7.65% (inactive),–
Cc1ccc(C(=O)O)c(NC=O)c1OCc1ccccc1,20.1% (inactive),–
Cc1noc(C)c1NC(=O)Nc1cccc2c1O[C@H](CN(C)C(=O)Nc1ccccc1)[C@@H](C)CN([C@H](C)CO)C2=O,-1.98% (inactive),–

Structure (SMILES),"activity change, negative = growth inhibition",Potency
O=C(CC1Oc2ccccc2NC1=O)NCCCN1CCN(Cc2ccccc2)CC1 (stereo not drawn),12% (inactive),–
O=C(CSc1nc2c(c(=O)[nH]1)CN(Cc1ccc(F)cc1)CC2)Nc1ccccc1Cl,0.223% (inactive),–
O=C(CSc1ncccn1)NCCc1ccccc1,-27.8% (inactive),–
CCOc1c(OC)cc(C2C(C#N)=C(N)Oc3n[nH]c(-c4ccncc4)c32)cc1OC (stereo not drawn),1.72% (inactive),–
O=C(O)/C=C/c1ccc(S(=O)(=O)N2CCCCCC2)cc1,9.25% (inactive),–
CCCCNC(=O)Nc1c(C)cc(SC#N)cc1C,–,18.4 µM (active)
O=C1C(=O)N(CCN2CCOCC2)C(c2cccc(Cl)c2)/C1=C(/O)c1ccc2c(c1)OCO2 (stereo not drawn),13.7% (inactive),–
CC(C)c1nc(SCC(=O)Nc2cccc(C(=O)O)c2)c2c3c(sc2n1)CCCC3,-9.85% (inactive),–
COc1ccc(C(=O)OCC(=O)c2ccc(C)c(S(=O)(=O)N3CCOCC3)c2)cc1OC,–,18.4 µM (active)
CC(=O)c1cccc(NC(=O)COc2ccc(S(=O)(=O)N3CCOCC3)cc2)c1,-18.5% (inactive),–
CCOc1ccc(C2C(C(=O)Nc3ccc(Cl)cc3)=C(C)Nc3nc(C(F)(F)F)nn32)cc1 (stereo not drawn),–,13 µM (active)
CCc1noc(C)c1C(=O)OCC(=O)c1ccc(NC(=O)CC(C)C)cc1,–,20.6 µM (active)
O=C(Nc1cccc([N+](=O)[O-])c1)Nn1cnnc1,-8.2% (inactive),–
CCCCNC(=O)C(C)N(CCN(C)C)C(=O)CCCCCN1C(=O)NC(c2ccc(Cl)cc2)C(C(=O)OCc2ccccc2)=C1C (stereo not drawn),–,7.31 µM (active)
CCCCc1nc(NCCN)c(C#N)c2c1CSC(C)(C)C2,–,20.6 µM (active)
CCCCCOc1ccc(/C=C/C(=O)NCCc2nc3ccccc3[nH]2)cc1OC,–,16.4 µM (active)
COc1ccc(CCNC(=O)Cn2c(=O)n(-c3ccccc3)c(=O)c3c(C)c(C)sc32)cc1OC,-27.4% (inactive),–
O=C(CC1C(=O)NCCN1CC(c1ccccc1)c1ccccc1)NCCc1cn[nH]c1 (stereo not drawn),17% (inactive),–
COc1ccc(C(F)(F)F)cc1N/C=C\c1nnnn1-c1ccc(C)cc1,-1.88% (inactive),–
Cc1nc2c(c(C)nn2-c2ccccc2)c(C)c1C,0.197% (inactive),–
Cc1ccc(/C=C/C(=O)OCC(=O)Nc2cccnc2Cl)cc1,5.25% (inactive),–
CCCCN(CCCC)CCNC(=O)CN1C(=O)COc2ccc(S(=O)(=O)N3CCOCC3)cc21,-27.9% (inactive),–
Oc1c(C(c2ccc(F)cc2)N2CCN(Cc3ccccc3)CC2)sc2nc(-c3ccco3)nn12 (stereo not drawn),-26.3% (inactive),–
COc1ccc2c(CC(=O)N3CCc4cc(OC)c(OC)cc4C3)coc2c1,-2.85% (inactive),–
Cc1ccc(S(=O)(=O)N2CCN(c3ccccc3)CC2)cc1C,4.16% (inactive),–
Cc1ccc(-n2c(SCC(=O)N/N=C/C=C/c3ccccc3[N+](=O)[O-])nc3ccccc3c2=O)cc1,-19.7% (inactive),–

Structure (SMILES),"activity change, negative = growth inhibition",Potency
Cc1ccc2nc(NC(=O)C3CCN(S(=O)(=O)c4ccc5c(c4)oc(=O)n5C)CC3)sc2c1,–,5.8 µM (active)
COc1ccc(N/C=C(\C2OC(=O)c3ccccc32)[N+](=O)[O-])cc1 (stereo not drawn),-1.24% (inactive),–
O=C(c1ccc(Cn2cc([N+](=O)[O-])cn2)o1)N1CCCC1,15.4% (inactive),–
O=C(c1cc(=O)c2ccccc2o1)N1CCN(c2ccccc2)CC1,0.696% (inactive),–
O=C(Nc1ccc(N2CCOCC2)c(Cl)c1)c1ccc(S(=O)(=O)N2CCOCC2)cc1,-19.1% (inactive),–
O=C(O)c1ccc(S(=O)(=O)N2CCOCC2)o1,2.34% (inactive),–
CCOc1ccc(NS(=O)(=O)c2ccc(OCC(=O)NCCCOC)cc2)cc1,-7.83% (inactive),–
Cc1ccc2c(N)c(C(=O)c3ccccc3)sc2n1,-24.8% (inactive),–
COc1ccc(N2C(=O)C(Cc3ccccc3)NC2=S)cc1 (stereo not drawn),31.4% (inactive),–
CCCCN1C(N)=NC[C@@H]1CC1CCCCC1,–,23.1 µM (active)
Cc1cc(N/N=C\c2ccc(Br)cc2)nc(-n2nc(C)cc2C)n1,–,1.64 µM (active)
CC1CCCN(C(=O)Cn2c(=O)oc3cc(S(=O)(=O)N4CCCCC4C)ccc32)C1 (stereo not drawn),-5.01% (inactive),–
CSc1ncc(C(=O)NCCCc2ccccc2)c(C)n1,-28.1% (inactive),–
CCCNC(=S)NC1CC2CCCC(C1)N2CC(C)C (stereo not drawn),-8.26% (inactive),–
O=C(NCC(=O)N(CC1CCCO1)C(C(=O)NC1CCCCC1)c1ccccc1)c1ccco1 (stereo not drawn),-3.29% (inactive),–
Cc1ccc(Cn2c(C)c3cnn(CC(=O)NCCN4CCOCC4)c(=O)c3c2C)cc1,–,inactive
Cc1cccc(C(=O)NCC(=O)OCC(=O)N2CC3(C)CC2CC(C)(C)C3)c1 (stereo not drawn),1.66% (inactive),–
COc1ccc(SCc2cc(=O)c3ccc(C)c(C)c3[nH]2)cc1,-29.1% (inactive),–
CCCCC(=O)N(C)c1c(CC)nc2c(OCc3ccc(Cl)cc3Cl)cccn12,–,20.6 µM (active)
Cc1ccc(OCCCC(=O)Nc2ccc(S(=O)(=O)Nc3cc(C)nc(C)n3)cc2)cc1,-3.04% (inactive),–
N=c1oc2ccccc2cc1C(=O)N/N=C/c1ccccc1,-5.9% (inactive),–
CCCCCn1c(=O)[nH]c2cc(C(=O)Nc3cc(C)cc(C)c3)ccc2c1=O,–,4.11 µM (active)
Cc1cc(C(=O)COC(=O)CNC(=O)c2ccc(F)cc2)c(C)n1Cc1ccco1,-1.26% (inactive),–
CC(C)(C)c1ccc(S(=O)(=O)NC(=O)C2(C)CCN2C(=O)CC2CC2)cc1 (stereo not drawn),-15.6% (inactive),–
COc1cc(C(=O)Nn2c(O)c(C3=c4ccccc4=NC3=O)sc2=S)ccc1O,0.512% (inactive),–
COc1cccc(NC(=O)C(Sc2nnnn2C)c2ccccc2)c1 (stereo not drawn),-14.2% (inactive),–

Structure (SMILES),"activity change, negative = growth inhibition",Potency
Cc1cc(C(=O)NCCCc2ccccc2)no1,-2.67% (inactive),–
CC(NCc1cccs1)C(=O)Nc1cc(Cl)cc(Cl)c1 (stereo not drawn),-1% (inactive),–
CC[C@]1(O)CC2CN(CCc3c([nH]c4ccccc34)[C@@](C(=O)OC)(c3cc4c(cc3OC)N(C=O)[C@H]3[C@@](O)(C(=O)OC)[C@H](OC(C)=O)[C@]5(CC)C=CCN6CC[C@]43[C@@H]65)C2)C1 (stereo partly drawn),–,0.146 µM (active)
Cc1cccc(-n2c(SCC(=O)Nc3cccc(S(=O)(=O)NC4=NCCCCC4)c3)nc3ccccc3c2=O)c1C,–,5.17 µM (active)
Cc1nc2ccccc2nc1CC(O)(c1ccccc1)c1ccccc1,-15.5% (inactive),–
COc1ccc(/C=N/NC(=O)c2ccc(Cl)cc2)cc1COC(C)=O,-3.77% (inactive),–
Cc1ccc(OCCOc2cccc(/C=N/NC(N)=O)c2)cc1,16.1% (inactive),–
Cc1ccccc1CN1CCN(CC(=O)NCc2ccccn2)C1=O,7.35% (inactive),–
CS(=O)(=O)N1CCc2cc(C(=O)Nc3ccccc3)ccc21,–,inactive
COc1ccc(CCNC(=O)NS(=O)(=O)c2ccc(C)cc2)cc1OC,1.74% (inactive),–
O=C(NC(=S)Nc1ccccc1N1CCCCC1)c1ccc(F)cc1,-10.6% (inactive),–
C[C@H](CO)N1C[C@H](C)[C@@H](CN(C)C(=O)c2cccc(F)c2)Oc2cc(-c3cncnc3)ccc2S1(=O)=O,–,inactive
CC(=O)NCC(=O)N(C)C(C(=O)Nc1ccc2c(c1)OCCO2)c1ccccc1 (stereo not drawn),-4.03% (inactive),–
CCc1nc2cccnc2n1-c1ccc(C(=O)O)cc1,3.09% (inactive),–
O=C1NC(c2ccccc2)Oc2ccccc21 (stereo not drawn),-11.4% (inactive),–
CCOc1cc(C)c(S(=O)(=O)NCc2ccccn2)cc1C,12.8% (inactive),–
COc1ccccc1NC(=O)COC(=O)c1ccccc1SCC(=O)N1CCCC1,-18.2% (inactive),–
CCCCc1nc2c(=O)[nH]c3ccccc3c2o1,-2.21% (inactive),–
O=C(Cc1ccccc1)N/N=C/c1ccc(Cl)cc1Cl,-18.1% (inactive),–
Clc1ccc(CSc2nnc3c(n2)[nH]c2ccccc23)cc1,-25% (inactive),–
COc1cc(OC)c(OC)cc1/C=N/Nc1ncnc2c1[nH]c1ccc(C)cc12,-13.9% (inactive),–
COC(=O)c1ccc(C2CC(=O)Nc3cc(OC)c(OC)cc32)cc1 (stereo not drawn),-2.88% (inactive),–
CCOC(=O)c1cccc(NC(=O)c2ccc(F)cc2F)c1,-29.8% (inactive),–
Cc1cc(Cl)ccc1NC(=S)NCCCN1CCCC1=O,23.4% (inactive),–
COC(=O)CSc1snnc1-c1ccc(Cl)c(Cl)c1,4.95% (inactive),–
